The source made the active and inactive calls. The calls were made as follows: active = hit-call score of the fitted dose curve at least 0.9, where 1 is the maximum; inactive = score below 0.9.
Experiments:
Conditions in all cases: mRNA level, 48 h; actives raise or lower the signal
[1] = read-out: Paternally Expressed 10 (PEG10), PEG10 (gene 23089); experiment: LTEA_HepaRG_PEG10: Life Technologies and Expression Analysis (LTEA) Assay for Paternally Expressed 10 (PEG10) using HepaRG (AID 2283520)
Outline: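 Differentiated HepaRG cells, plated 48 h then switched to serum-free induction medium, were exposed in duplicate for 48 h to eight half-log concentrations topping at 100 uM in 0.5% DMSO. PEG10 mRNA was quantified by TaqMan qRT-PCR, normalised to ACTB, GAPDH and POLR2A.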

[2] = read-out: Nuclear factor NF-kappa-B p105 subunit (Homo sapiens) (UniProt P19838); experiment: LTEA_HepaRG_NFKB1: Life Technologies and Expression Analysis (LTEA) Assay for Nuclear Factor Kappa B Subunit 1 (NFKB1) using HepaRG (AID 2283521);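 also: TaqMan qRT-PCR transcript normalised to ACTB GAPDH and POLR2A housekeeping genes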
Outline: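 Differentiated human HepaRG cells were exposed for 48 h in serum-free induction medium to eight concentrations (top 100 uM, half-log steps, 0.5% DMSO), in duplicate. NFKB1 mRNA was measured by TaqMan qRT-PCR, normalized to ACTB/GAPDH/POLR2A, and fitted bidirectionally against DMSO.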

[3] = read-out: Protein phosphatase 2A (PPP2R4), PTPA (gene 5524); experiment: LTEA_HepaRG_PPP2R4: Life Technologies and Expression Analysis (LTEA) Assay for Protein phosphatase 2A (PPP2R4) using HepaRG (AID 2283522)
Outline: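 Differentiated HepaRG cells in serum-free induction medium were exposed in duplicate for 48 h to eight concentrations, top 100 uM with half-log dilutions, in 0.5% DMSO. PPP2R4 mRNA was quantified by TaqMan qRT-PCR, normalized to ACTB, GAPDH and POLR2A.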

[4] = read-out: Phosphatase and tensin (PTEN), PTEN (gene 5728); experiment: LTEA_HepaRG_PTEN: Life Technologies and Expression Analysis (LTEA) Assay for Phosphatase and tensin (PTEN) using HepaRG (AID 2283523)
Outline: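 Read-out is PTEN transcript level by multiplexed TaqMan qRT-PCR after 48 h chemical treatment of human HepaRG cultures in serum-free induction medium. Concentrations spanned 100 uM downward in half-log steps, 0.5% DMSO throughout; activity fitted in both directions against vehicle.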

[5] = read-out: solute carrier (SLC22A1), SLC22A1 (gene 6580); experiment: LTEA_HepaRG_SLC22A1: Life Technologies and Expression Analysis (LTEA) Assay for solute carrier (SLC22A1) using HepaRG (AID 2283524)
Outline: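 HepaRG (human liver line), 48 h dosing in serum-free induction medium; 8 conc., half-log down from 100 uM, 0.5% DMSO vehicle, duplicates. Endpoint: SLC22A1 mRNA, qRT-PCR, housekeeping-normalized; gain/loss fit vs DMSO.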

[6] = read-out: Pyruvate Dehydrogenase Kinase 4 (PDK4), PDK4 (gene 5166); experiment: LTEA_HepaRG_PDK4: Life Technologies and Expression Analysis (LTEA) Assay for Pyruvate Dehydrogenase Kinase 4 (PDK4) using HepaRG (AID 2283525)
Outline: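 In this multiplexed human HepaRG expression assay, cells are treated 48 h with test chemicals across an eight-point range starting at 100 uM. PDK4 mRNA changes, normalized to ACTB/GAPDH/POLR2A, are fitted in both directions relative to vehicle.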

[7] = read-out: NAD(P)H dehydrogenase [quinone] 1 (NQO1), NQO1 (gene 1728); experiment: LTEA_HepaRG_NQO1: Life Technologies and Expression Analysis (LTEA) Assay for NAD(P)H dehydrogenase [quinone] 1 (NQO1) using HepaRG (AID 2283526)
Outline: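 Differentiated HepaRG cells, plated 48 h and then switched to serum-free induction medium, were exposed in duplicate for 48 h to 8-point half-log concentrations up to 100 uM in 0.5% DMSO. mRNA measured by qRT-PCR, normalized to ACTB, GAPDH, POLR2A; bidirectional fit versus DMSO.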

[8] = read-out: Nuclear factor erythroid 2-related factor 2 (Homo sapiens) (UniProt Q16236); experiment: LTEA_HepaRG_NFE2L2: Life Technologies and Expression Analysis (LTEA) Assay for Nuclear factor erythroid 2-related factor 2 (NFE2L2) Transcription Factor using HepaRG (AID 2283527)
Outline: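 Transcript level of NFE2L2 is the read-out, measured by microfluidic TaqMan qRT-PCR and normalized to three housekeeping genes. Human HepaRG cultures received test chemical for 48 h at up to 100 uM in half-log steps. Gain or loss of signal is fitted relative to 0.5% DMSO.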

[9] = read-out: Signal transducer and activator of transcription 3 (Homo sapiens) (UniProt P40763); experiment: LTEA_HepaRG_STAT3: Life Technologies and Expression Analysis (LTEA) Assay for Signal transducer and activator of transcription (STAT3) using HepaRG (AID 2283529)
Outline: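 Read-out is STAT3 mRNA level by qRT-PCR, normalized to three housekeeping genes, in human HepaRG liver cells treated for 48 h. Concentrations ran from 100 uM downward in half-log steps; curves were fitted for gain or loss relative to 0.5% DMSO.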

[10] = read-out: solute carrier (SLCO1B1), SLCO1B1 (gene 10599); experiment: LTEA_HepaRG_SLCO1B1: Life Technologies and Expression Analysis (LTEA) Assay for solute carrier (SLCO1B1) using HepaRG (AID 2283530)
Outline: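 Gain or loss of SLCO1B1 mRNA is fitted against the 0.5% DMSO vehicle in human HepaRG liver cells treated 48 h at up to 100 uM in half-log steps. Expression comes from qRT-PCR normalized to endogenous controls.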

[11] = read-out: sulfotransferase 2A1 (SULT2A1), SULT2A1 (gene 6822); experiment: LTEA_HepaRG_SULT2A1: Life Technologies and Expression Analysis (LTEA) Assay for sulfotransferase 2A1 (SULT2A1) using HepaRG (AID 2283531)
Outline: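 Cells were plated and cultured 48 h, switched to serum-free induction medium, then dosed in duplicate for 48 h (8 concentrations, max 100 uM). RNA was isolated and SULT2A1 expression measured by qRT-PCR; gain or loss of signal fitted relative to DMSO.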

[12] = read-out: Transforming Growth Factor (TGFA), TGFA (gene 7039); experiment: LTEA_HepaRG_TGFA: Life Technologies and Expression Analysis (LTEA) Assay for Transforming Growth Factor (TGFA) using HepaRG (AID 2283532)
Outline: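 HepaRG (human liver line), 48 h exposure, 8 conc. half-log down from 100 uM, 0.5% DMSO vehicle, duplicates; serum-free induction medium. TGFA mRNA by TaqMan qRT-PCR, ACTB/GAPDH/POLR2A normalization; gain/loss fit vs DMSO.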

TIMP1, TIMP1 (gene 7076) = experiment: LTEA_HepaRG_TIMP1: Life Technologies and Expression Analysis (LTEA) Assay for TIMP1 using HepaRG (AID 2283534);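 also: TaqMan qRT-PCR signal normalized to ACTB GAPDH and POLR2A housekeeping genes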
Outline: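 We dosed human liver HepaRG cultures for 48 hours with up to 100 uM test chemical and measured TIMP1 expression by qRT-PCR. Activity in either direction is fitted relative to the 0.5% DMSO vehicle.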

[13] = read-out: Tumor necrosis factor receptor 1 (TNFRSF1A), TNFRSF1A (gene 7132); experiment: LTEA_HepaRG_TNFRSF1A: Life Technologies and Expression Analysis (LTEA) Assay for Tumor necrosis factor receptor 1 (TNFRSF1A) using HepaRG (AID 2283535)
Outline: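 Expression of TNFRSF1A in human HepaRG liver cells was measured by qRT-PCR 48 h after chemical dosing (maximum 100 uM). Bidirectional curve fitting used 0.5% DMSO as baseline.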

[14] = read-out: Thyroid Hormone Responsive (THRSP), THRSP (gene 7069); experiment: LTEA_HepaRG_THRSP: Life Technologies and Expression Analysis (LTEA) Assay for Thyroid Hormone Responsive (THRSP) using HepaRG (AID 2283536)
Outline: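 mRNA induction or loss relative to 0.5% DMSO vehicle was fitted bidirectionally across an eight-point curve whose highest exposure was 100 uM. Human HepaRG liver cells received chemicals in duplicate over 48 h before RNA extraction.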

[15] = read-out: Cellular tumor antigen p53 (Homo sapiens) (UniProt P04637); experiment: LTEA_HepaRG_TP53: Life Technologies and Expression Analysis (LTEA) Assay for Tumor Protein P53 (TP53) using HepaRG (AID 2283537)
Outline: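 HepaRG, 48 h exposure, top 100 uM, half-log 8-point, 0.5% DMSO vehicle, duplicates. Read: TP53 mRNA by TaqMan qRT-PCR, normalised to ACTB/GAPDH/POLR2A; bidirectional fit vs DMSO.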

[16] = read-out: UDP glucuronosyltransferase (UGT1A1), UGT1A1 (gene 54658); experiment: LTEA_HepaRG_UGT1A1: Life Technologies and Expression Analysis (LTEA) Assay for UDP glucuronosyltransferase (UGT1A1) using HepaRG (AID 2283538)
Outline: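 Differentiated human HepaRG cells in serum-free induction medium were exposed in duplicate for 48 h to eight half-log concentrations up to 100 uM in 0.5% DMSO. UGT1A1 mRNA was quantified by TaqMan qRT-PCR, normalized to ACTB, GAPDH and POLR2A, and fitted bidirectionally against DMSO.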

[17] = read-out: UDP glucuronosyltransferase (UGT1A6), UGT1A6 (gene 54578); experiment: LTEA_HepaRG_UGT1A6: Life Technologies and Expression Analysis (LTEA) Assay for UDP glucuronosyltransferase (UGT1A6) using HepaRG (AID 2283539)
Outline: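 Endpoint is UGT1A6 transcript induction or loss in a human liver cell line, quantified by TaqMan qRT-PCR 48 h after dosing. Concentrations ran from 100 uM downward in half-log steps in 0.5% DMSO; activity was fitted in both directions versus vehicle.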

[18] = read-out: succinate dehydrogenase complex iron sulfur subunit B (SDHB), SDHB (gene 6390); experiment: LTEA_HepaRG_SDHB: Life Technologies and Expression Analysis (LTEA) Assay for succinate dehydrogenase complex iron sulfur subunit B (SDHB) using HepaRG (AID 2283528)
Outline: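 HepaRG, 48 h exposure, 8-pt half-log series from 100 uM in 0.5% DMSO, duplicates. Readout: SDHB mRNA by Fluidigm qRT-PCR vs housekeeping genes; bidirectional fit relative to DMSO.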

[19] = read-out: Transforming Growth Factor (TGFB1), TGFB1 (gene 7040); experiment: LTEA_HepaRG_TGFB1: Life Technologies and Expression Analysis (LTEA) Assay for Transforming Growth Factor (TGFB1) Transporter using HepaRG (AID 2283533)
Outline: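 Expression change of TGFB1 in human HepaRG cells is measured after a 48 h chemical exposure, up to 100 uM in 0.5% DMSO vehicle. Curves are fitted in both directions relative to the DMSO baseline.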

Measured: AC50

Nuclear factor erythroid 2-related factor 2 (Homo sapiens), sequence (Q16236 whole entry, looked up): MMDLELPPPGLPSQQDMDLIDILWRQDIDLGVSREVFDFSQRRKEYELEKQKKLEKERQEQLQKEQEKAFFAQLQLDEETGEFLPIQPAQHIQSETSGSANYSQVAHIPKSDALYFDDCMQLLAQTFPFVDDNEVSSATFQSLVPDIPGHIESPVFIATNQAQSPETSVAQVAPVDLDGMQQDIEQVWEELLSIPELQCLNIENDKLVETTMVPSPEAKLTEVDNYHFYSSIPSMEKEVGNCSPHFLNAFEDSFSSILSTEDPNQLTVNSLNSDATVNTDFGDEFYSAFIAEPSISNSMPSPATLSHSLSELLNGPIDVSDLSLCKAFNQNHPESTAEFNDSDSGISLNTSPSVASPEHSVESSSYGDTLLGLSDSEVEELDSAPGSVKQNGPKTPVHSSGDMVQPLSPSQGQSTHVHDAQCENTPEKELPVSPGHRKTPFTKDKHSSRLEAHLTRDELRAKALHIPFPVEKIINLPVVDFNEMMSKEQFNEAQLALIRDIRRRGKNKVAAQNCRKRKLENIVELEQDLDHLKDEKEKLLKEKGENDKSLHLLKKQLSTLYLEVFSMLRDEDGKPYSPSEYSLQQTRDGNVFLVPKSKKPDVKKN
Nuclear factor NF-kappa-B p105 subunit (Homo sapiens), sequence (P19838 whole entry, looked up): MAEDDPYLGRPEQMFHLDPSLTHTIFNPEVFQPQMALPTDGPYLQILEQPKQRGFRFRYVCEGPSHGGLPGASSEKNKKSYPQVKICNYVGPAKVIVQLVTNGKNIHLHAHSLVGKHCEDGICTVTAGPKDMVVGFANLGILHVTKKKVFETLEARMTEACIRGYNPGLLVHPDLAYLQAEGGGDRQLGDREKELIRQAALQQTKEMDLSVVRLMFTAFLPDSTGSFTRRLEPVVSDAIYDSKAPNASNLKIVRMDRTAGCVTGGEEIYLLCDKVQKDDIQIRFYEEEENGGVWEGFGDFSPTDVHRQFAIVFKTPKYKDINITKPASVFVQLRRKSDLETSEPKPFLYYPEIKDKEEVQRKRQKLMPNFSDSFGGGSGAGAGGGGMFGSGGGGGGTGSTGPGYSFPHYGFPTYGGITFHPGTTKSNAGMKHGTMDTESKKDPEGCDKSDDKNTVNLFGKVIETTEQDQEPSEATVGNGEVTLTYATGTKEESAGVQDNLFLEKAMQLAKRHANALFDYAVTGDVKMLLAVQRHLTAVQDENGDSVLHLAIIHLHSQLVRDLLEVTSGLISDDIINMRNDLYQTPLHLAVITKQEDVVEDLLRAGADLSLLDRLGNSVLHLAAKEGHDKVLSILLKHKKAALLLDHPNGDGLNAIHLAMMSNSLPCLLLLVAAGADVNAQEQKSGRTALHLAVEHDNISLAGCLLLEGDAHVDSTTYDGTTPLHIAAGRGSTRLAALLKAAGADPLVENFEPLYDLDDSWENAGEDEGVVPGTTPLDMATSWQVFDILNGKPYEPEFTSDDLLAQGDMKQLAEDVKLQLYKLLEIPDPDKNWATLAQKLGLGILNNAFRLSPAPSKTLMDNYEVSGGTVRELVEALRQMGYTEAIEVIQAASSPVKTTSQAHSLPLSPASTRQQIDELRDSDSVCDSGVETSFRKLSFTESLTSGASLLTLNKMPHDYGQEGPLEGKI
Signal transducer and activator of transcription 3 (Homo sapiens), sequence (P40763 whole entry, looked up): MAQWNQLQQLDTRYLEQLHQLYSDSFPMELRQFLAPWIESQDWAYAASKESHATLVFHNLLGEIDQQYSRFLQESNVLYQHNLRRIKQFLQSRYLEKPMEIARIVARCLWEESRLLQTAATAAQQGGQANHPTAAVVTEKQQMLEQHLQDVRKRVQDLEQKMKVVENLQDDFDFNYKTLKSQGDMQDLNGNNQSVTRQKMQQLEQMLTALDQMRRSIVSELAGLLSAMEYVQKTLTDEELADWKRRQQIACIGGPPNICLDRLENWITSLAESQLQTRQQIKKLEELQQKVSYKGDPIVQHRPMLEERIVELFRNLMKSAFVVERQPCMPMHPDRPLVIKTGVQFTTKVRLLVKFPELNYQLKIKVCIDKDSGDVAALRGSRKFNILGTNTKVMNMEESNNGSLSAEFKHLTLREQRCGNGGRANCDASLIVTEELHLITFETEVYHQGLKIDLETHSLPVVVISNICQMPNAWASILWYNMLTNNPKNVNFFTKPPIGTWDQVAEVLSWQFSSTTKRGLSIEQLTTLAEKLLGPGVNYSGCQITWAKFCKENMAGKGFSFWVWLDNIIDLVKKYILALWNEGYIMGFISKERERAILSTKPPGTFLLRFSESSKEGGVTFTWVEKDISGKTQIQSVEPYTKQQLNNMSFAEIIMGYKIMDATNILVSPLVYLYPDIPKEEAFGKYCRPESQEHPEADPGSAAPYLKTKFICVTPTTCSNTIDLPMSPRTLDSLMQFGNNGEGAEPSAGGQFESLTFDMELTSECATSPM
Cellular tumor antigen p53 (Homo sapiens), sequence (P04637 whole entry, looked up): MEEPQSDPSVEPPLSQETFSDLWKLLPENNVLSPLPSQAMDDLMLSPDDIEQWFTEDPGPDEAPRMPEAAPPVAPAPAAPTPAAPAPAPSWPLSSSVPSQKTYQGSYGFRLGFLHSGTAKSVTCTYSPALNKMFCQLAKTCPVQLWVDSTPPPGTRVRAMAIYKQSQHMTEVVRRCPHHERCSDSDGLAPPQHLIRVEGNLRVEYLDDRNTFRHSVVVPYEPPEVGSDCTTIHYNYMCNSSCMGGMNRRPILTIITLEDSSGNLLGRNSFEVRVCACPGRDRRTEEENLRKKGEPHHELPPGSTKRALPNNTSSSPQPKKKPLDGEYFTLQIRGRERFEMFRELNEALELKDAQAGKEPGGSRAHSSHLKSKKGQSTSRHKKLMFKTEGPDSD

O=P(O)(O)CCCl
active: [15] 0.254 µM
not listed: [18] | [19]
inactive: all other assays above

CCCCC(C#N)(Cn1cncn1)c1ccc(Cl)cc1 (stereo not given)
active: [14] 25 µM | [16] 12.2 µM
not listed: [2] | TIMP1, TIMP1 (gene 7076) | [19]
inactive: all other assays above

CCOP(=O)(OCC)Oc1nc(Cl)c(Cl)cc1Cl
active: [1] 59.6 µM | [3] 76.6 µM | [5] 92.2 µM | [8] 49.8 µM | [10] 93.5 µM | [11] 75.9 µM | [14] 84.2 µM
not listed: TIMP1, TIMP1 (gene 7076) | [18] | [19]
inactive: all other assays above

CC(C)Nc1nc(Cl)nc(NC(C)C)n1
active: [1] 27.2 µM | [16] 8.13 µM
not listed: [2] | [10] | TIMP1, TIMP1 (gene 7076) | [18] | [19]
inactive: all other assays above

CCN(CC)C(=O)C(C)Oc1cccc2ccccc12 (stereo not given)
active: [1] 76.5 µM | [5] 70.1 µM | [16] 12.9 µM
not listed: [2]
inactive: all other assays above

CCOC(=O)C(C)OC(=O)c1cc(Oc2ccc(C(F)(F)F)cc2Cl)ccc1[N+](=O)[O-] (stereo not given)
active: [1] 9.92 µM | [6] 14.3 µM | [14] 28.4 µM | [16] 8.94 µM
not listed: TIMP1, TIMP1 (gene 7076) | [18] | [19]
inactive: all other assays above

COC(=O)N(C(=O)N1CO[C@@]2(C(=O)OC)Cc3cc(Cl)ccc3C2=N1)c1ccc(OC(F)(F)F)cc1
active: [1] 20.5 µM | [5] 47.9 µM | [6] 40 µM | [8] 10 µM | [10] 59 µM | [11] 65 µM | [14] 40 µM | [16] 10 µM
not listed: [2] | [19]
inactive: all other assays above

C=CCOC(=O)C(C)(C)OC(=O)c1cc(-n2c(=O)cc(C(F)(F)F)n(C)c2=O)ccc1Cl
active: [16] 23.1 µM
not listed: [2] | TIMP1, TIMP1 (gene 7076) | [18] | [19]
inactive: all other assays above

Nc1c(Cl)c(Cl)nc(C(=O)O)c1Cl
not listed: [18] | [19]
inactive: all other assays above

From PubChem BioAssay (EPA / NIEHS)
